# Measured values reported in article PMC7862700, “An all-to-all approach to the identification of sequence-specific readers for epigenetic DNA modifications on cytosine”.
# Legend:
# Test in all cases: DAPPL (digital affinity profiling via proximity ligation, sequencing); 10 mM Tris-HCl pH 7.5, 50 mM NaCl, 1 mM DTT, 4% glycerol, room temperature, 30 min; GST-TFs on glutathione beads, 16-mer random dsDNA library, 0.1% formaldehyde crosslink after washing; high values mean tight binding
# FEV = target: T1, FEV (Homo sapiens, UniProt Q99581 1-238); conditions: protein: recombinant; tags: N-terminal GST; dsDNA, one strand shown
# T1 sequence: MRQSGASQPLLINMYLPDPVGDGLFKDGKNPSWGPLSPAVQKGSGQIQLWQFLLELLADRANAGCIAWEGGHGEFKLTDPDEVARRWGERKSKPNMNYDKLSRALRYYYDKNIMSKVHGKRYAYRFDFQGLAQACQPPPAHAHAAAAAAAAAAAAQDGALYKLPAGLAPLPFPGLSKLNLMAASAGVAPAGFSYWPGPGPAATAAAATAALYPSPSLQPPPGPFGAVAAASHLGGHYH
# Outline: (§1)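 Binding signal is given per hexamer as its read frequency for a factor divided by its frequency in the tag-only sample. GST-fused human transcription factors were expressed in yeast, captured on glutathione beads, barcoded with DNA and pooled with that sample, then incubated with 200 nmole of a 16-mer random double-stranded DNA library in Tris/NaCl/DTT/glycerol buffer for 30 min at room temperature. The pools were then washed, crosslinked, proximity-ligated, amplified by PCR and sequenced on an Illumina NextSeq500.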
# ETV5 = ETV5 (Homo sapiens, UniProt P41161 1-510); conditions: protein: recombinant; tags: N-terminal GST; dsDNA, one strand shown
# Chain of ETV5 (P41161 whole entry): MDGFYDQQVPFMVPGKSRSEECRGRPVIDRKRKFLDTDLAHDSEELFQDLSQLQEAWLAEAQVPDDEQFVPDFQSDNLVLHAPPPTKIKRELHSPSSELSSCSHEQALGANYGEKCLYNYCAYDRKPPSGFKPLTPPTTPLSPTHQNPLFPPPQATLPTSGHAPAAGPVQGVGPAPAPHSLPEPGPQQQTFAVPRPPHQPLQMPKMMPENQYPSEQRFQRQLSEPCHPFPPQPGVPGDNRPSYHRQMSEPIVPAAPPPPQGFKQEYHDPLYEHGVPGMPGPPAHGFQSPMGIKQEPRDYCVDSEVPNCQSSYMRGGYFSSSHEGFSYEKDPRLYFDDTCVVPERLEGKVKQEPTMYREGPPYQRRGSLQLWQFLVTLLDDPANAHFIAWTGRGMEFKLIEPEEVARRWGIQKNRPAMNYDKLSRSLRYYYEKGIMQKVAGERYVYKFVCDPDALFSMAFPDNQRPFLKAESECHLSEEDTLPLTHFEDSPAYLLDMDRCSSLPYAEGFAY
# Outline: as §1
# HSF1 = HSF1 (Homo sapiens, UniProt Q00613 1-529); conditions: protein: recombinant; tags: N-terminal GST; chain copies: 3; dsDNA, one strand shown
# Chain of HSF1 (Q00613 whole entry): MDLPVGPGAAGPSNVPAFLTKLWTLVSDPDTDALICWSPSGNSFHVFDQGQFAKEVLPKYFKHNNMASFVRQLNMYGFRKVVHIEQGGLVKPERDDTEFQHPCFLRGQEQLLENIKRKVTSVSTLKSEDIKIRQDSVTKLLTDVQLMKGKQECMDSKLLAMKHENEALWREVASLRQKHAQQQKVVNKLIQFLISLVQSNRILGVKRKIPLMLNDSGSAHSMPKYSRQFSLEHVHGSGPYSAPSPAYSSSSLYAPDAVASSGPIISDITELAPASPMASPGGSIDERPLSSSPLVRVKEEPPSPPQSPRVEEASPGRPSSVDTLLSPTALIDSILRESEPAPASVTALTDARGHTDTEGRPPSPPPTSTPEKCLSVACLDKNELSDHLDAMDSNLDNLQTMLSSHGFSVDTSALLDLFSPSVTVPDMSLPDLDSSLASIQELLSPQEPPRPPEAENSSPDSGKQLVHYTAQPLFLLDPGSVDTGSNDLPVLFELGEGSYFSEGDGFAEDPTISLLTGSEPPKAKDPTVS
# Outline: as §1
# SPIC = target: T2, SPIC (Homo sapiens, UniProt Q8N5J4 1-248); conditions: protein: recombinant; tags: N-terminal GST; dsDNA, one strand shown
# T2 sequence: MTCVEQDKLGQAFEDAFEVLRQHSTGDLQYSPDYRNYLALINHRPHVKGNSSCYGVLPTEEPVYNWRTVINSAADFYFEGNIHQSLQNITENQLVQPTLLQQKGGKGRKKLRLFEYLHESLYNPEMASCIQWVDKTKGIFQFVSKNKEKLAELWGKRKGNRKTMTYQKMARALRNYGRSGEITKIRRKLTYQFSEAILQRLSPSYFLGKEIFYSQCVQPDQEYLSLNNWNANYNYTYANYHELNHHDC
# Outline: as §1
# ELF4 = ELF4 (Homo sapiens, UniProt Q99607 1-663); conditions: protein: recombinant; tags: N-terminal GST; dsDNA, one strand shown
# Chain of ELF4 (Q99607 whole entry): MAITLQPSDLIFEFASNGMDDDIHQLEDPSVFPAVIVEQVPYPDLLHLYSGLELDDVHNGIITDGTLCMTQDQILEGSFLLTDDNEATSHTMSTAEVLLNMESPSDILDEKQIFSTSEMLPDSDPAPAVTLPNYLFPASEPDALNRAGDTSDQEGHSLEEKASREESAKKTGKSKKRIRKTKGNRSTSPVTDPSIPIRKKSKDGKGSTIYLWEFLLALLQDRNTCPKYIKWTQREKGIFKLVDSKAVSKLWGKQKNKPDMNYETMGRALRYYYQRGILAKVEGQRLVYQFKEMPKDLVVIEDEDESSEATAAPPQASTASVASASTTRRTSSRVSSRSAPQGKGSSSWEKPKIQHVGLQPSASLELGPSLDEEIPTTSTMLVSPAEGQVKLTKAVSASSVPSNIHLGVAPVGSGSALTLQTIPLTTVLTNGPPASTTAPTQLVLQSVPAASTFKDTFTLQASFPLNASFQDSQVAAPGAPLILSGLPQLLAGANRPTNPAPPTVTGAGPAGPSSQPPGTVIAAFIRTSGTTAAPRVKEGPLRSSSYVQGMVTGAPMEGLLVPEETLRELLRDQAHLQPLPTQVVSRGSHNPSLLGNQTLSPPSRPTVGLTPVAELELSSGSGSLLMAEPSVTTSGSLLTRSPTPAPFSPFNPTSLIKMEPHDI
# Outline: as §1
# ELK4 = target: T3, ELK4 (Homo sapiens, UniProt P28324-2 1-405); conditions: protein: recombinant; tags: N-terminal GST; dsDNA, one strand shown
# T3 sequence: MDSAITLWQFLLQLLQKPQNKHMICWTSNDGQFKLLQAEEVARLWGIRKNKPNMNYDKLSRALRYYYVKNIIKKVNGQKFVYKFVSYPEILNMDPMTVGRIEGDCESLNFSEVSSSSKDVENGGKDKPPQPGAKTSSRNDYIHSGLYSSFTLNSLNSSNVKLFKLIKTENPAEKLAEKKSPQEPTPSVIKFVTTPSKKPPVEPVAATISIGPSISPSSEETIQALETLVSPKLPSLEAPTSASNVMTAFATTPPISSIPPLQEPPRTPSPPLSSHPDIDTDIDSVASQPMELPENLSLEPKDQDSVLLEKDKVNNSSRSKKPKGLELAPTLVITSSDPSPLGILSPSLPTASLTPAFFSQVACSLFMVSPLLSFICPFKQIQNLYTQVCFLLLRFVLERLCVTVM
# Outline: as §1
# ETV2 = target: T4, ETV2 (Homo sapiens, UniProt O00321 1-342); conditions: protein: recombinant; tags: N-terminal GST; dsDNA, one strand shown
# T4 sequence: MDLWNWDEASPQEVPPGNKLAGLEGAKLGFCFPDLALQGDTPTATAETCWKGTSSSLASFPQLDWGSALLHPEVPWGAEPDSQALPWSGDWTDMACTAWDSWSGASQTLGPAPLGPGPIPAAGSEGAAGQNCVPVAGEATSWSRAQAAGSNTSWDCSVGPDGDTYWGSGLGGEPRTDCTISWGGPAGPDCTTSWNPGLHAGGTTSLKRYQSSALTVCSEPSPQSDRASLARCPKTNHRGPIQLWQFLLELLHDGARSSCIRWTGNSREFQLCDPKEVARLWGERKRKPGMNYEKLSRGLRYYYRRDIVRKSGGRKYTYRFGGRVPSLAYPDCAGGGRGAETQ
# Outline: as §1
# ELF3 = target: T5, ELF3 (Homo sapiens, UniProt P78545 1-371); conditions: protein: recombinant; tags: N-terminal GST; dsDNA, one strand shown
# T5 sequence: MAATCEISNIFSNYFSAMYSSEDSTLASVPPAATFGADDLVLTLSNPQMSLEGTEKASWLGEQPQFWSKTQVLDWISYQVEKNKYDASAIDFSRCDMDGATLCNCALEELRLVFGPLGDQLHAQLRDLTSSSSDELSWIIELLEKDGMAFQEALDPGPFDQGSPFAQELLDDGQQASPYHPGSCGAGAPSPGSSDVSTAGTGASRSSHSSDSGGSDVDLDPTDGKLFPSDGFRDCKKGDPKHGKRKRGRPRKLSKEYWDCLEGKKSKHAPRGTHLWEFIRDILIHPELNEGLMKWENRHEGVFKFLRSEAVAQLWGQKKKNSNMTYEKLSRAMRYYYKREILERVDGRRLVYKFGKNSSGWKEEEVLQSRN
# Outline: as §1
# CRX = CRX (Homo sapiens, UniProt O43186 1-299); conditions: protein: recombinant; tags: N-terminal GST; dsDNA, one strand shown
# Chain of CRX (O43186 whole entry): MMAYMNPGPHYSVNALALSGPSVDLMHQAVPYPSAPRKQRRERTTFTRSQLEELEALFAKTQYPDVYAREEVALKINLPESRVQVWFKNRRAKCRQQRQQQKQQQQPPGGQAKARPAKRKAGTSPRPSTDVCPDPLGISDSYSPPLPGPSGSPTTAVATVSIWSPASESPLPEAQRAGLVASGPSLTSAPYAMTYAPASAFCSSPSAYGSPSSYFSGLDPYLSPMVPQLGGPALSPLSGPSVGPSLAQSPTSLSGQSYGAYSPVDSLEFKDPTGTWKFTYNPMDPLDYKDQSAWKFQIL
# Outline: as §1
# ETV1 = ETV1 (Homo sapiens, UniProt P50549 1-477); conditions: protein: recombinant; tags: N-terminal GST; dsDNA, one strand shown
# Chain of ETV1 (P50549 whole entry): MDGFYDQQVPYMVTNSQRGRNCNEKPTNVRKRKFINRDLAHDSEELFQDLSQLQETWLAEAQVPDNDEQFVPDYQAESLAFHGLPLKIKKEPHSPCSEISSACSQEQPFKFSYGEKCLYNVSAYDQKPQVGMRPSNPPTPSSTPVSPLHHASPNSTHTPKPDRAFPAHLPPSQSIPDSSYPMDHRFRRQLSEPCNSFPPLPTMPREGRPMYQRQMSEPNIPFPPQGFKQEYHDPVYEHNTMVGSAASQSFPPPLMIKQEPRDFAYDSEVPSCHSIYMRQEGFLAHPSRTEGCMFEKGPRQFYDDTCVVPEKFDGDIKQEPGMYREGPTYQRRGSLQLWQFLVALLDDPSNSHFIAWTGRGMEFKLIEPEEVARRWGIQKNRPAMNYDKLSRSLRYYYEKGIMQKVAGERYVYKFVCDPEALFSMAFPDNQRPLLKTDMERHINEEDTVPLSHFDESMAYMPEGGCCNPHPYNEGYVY
# Outline: as §1
sequence,measurement,setting,value
TAATAT,binding signal,FEV,"1.25 fold enrichment (6-mer frequency, TF over GST control)"
same,binding signal,ETV5,"1.26 fold enrichment (6-mer frequency, TF over GST control)"
same,binding signal,HSF1,"1.58 fold enrichment (6-mer frequency, TF over GST control)"
same,binding signal,SPIC,"1.16 fold enrichment (6-mer frequency, TF over GST control)"
same,binding signal,ELF4,"1.28 fold enrichment (6-mer frequency, TF over GST control)"
same,binding signal,ELK4,"1.37 fold enrichment (6-mer frequency, TF over GST control)"
same,binding signal,ETV2,"1.31 fold enrichment (6-mer frequency, TF over GST control)"
same,binding signal,ELF3,"1.25 fold enrichment (6-mer frequency, TF over GST control)"
same,binding signal,CRX,"2.01 fold enrichment (6-mer frequency, TF over GST control)"
same,binding signal,ETV1,"1.27 fold enrichment (6-mer frequency, TF over GST control)"
